# Source: PubChem
# Shown are actives, neighbours in structure and some others; about 10% of the full set was active somewhere.
# HP1b binding inh: HTS for Inhibitors of HP1-beta Chromodomain Interactions with Methylated Histone Tails | Chromobox protein homolog 1 (Homo sapiens), P83916 | AlphaScreen HP1-beta / biotin-H3K9me3 peptide binding | Potency, µM (titrated, usually from 114 µM), without a hit: top-dose activity change, negative = inhibition, actives largely listed as inhibitors | 390,000 tested, 0.56% active; also: potency is read from the fitted curve at half-maximal effect; nearly all actives have a fitted effect of over 70% in size
#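 Compound inhibition of the preformed complex between 50 nM HP1-beta and 50 nM biotinylated H3K9me3 peptide was read by AlphaScreen. Buffer was PBS pH 7.4 with 0.01% Tween-20. Incubations ran 30 min at room temperature, with 10 ug/mL donor/acceptor beads.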
# BAZ2B inh: qHTS Assay for Inhibitors of BAZ2B; AID 504333, 2011; 360,000 tested, 4.4% active; Bromodomain adjacent to zinc finger domain protein 2B (Homo sapiens), Q9UIF8; Potency, µM (series often up to 114 µM), inactives show at the top dose activity change, negative = inhibition, usual class: inhibitors; AlphaScreen BAZ2B-H3K14Ac peptide displacement; also: potency is read from the fitted curve at half-maximal effect; % is scaled to controls: 0 for no effect and ±100 for the full control effect; nearly all actives have a fitted effect of over 60% in size
#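 BAZ2B 50 nM plus b-H3(5-23)K14Ac 50 nM, PBS pH 7.4/0.01% Tween-20, 30 min RT; compound added (max 110 uM), 30 min RT; streptavidin donor/Ni-chelate acceptor beads 10 ug/mL final, 20 min dark; AlphaScreen read.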
# JMJD2A Tudor: qHTS Assay for Inhibitors of JMJD2A-Tudor Domain. Potency, µM (top dose mostly 114 µM), inactives show at the highest dose activity change, negative = inhibition, most hits filed as inhibitors. 390,000 tested, 4.4% active. AlphaScreen JMJD2A-Tudor / H3K4me3 peptide binding. Lysine-specific demethylase 4A (Homo sapiens), O75164; also: potency is read from the fitted curve at half-maximal effect; % is scaled to controls: 0 for no effect and ±100 for the full control effect; nearly all actives have a fitted effect of over 50% in size
# Target sequence (O75164 whole entry, looked up, the tested form may be a part): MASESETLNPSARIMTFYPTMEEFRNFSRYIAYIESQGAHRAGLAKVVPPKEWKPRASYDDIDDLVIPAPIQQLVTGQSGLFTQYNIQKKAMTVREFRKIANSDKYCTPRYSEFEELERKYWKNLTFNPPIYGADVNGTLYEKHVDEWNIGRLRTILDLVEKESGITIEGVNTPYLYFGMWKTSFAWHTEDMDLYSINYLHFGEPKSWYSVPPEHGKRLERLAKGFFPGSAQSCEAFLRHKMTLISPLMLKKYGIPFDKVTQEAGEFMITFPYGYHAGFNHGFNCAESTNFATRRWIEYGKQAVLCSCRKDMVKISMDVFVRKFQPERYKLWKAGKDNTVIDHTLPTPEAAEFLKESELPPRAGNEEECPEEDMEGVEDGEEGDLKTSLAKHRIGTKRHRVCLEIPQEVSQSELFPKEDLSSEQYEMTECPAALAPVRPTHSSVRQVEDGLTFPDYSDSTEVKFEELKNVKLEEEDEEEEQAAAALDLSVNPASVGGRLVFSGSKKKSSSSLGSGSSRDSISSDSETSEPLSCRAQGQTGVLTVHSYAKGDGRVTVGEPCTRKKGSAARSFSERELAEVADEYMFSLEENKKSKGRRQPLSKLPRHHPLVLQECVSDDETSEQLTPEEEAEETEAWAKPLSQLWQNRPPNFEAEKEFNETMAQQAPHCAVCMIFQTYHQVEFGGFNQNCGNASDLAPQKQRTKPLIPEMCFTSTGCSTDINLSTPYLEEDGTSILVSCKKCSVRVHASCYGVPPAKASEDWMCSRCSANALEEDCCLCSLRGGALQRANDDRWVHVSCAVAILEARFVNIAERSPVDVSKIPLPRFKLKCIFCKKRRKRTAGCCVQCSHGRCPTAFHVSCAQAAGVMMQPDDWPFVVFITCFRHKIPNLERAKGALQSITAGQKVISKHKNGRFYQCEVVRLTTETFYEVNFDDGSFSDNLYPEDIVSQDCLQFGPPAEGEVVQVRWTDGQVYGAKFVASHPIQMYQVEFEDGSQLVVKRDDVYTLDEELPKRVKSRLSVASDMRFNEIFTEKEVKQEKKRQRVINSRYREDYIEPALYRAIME
# G9a inh: qHTS Assay for Inhibitors of Histone Lysine Methyltransferase G9a; Histone-lysine N-methyltransferase EHMT2 (Homo sapiens), Q96KQ7; G9a H3K9 monomethylation, AlphaScreen, 2 h; Potency, µM (titrated, usually from 102 µM), for the others: top-dose activity, negative = inhibition, most hits filed as inhibitors; 350,000 tested, 8.8% active; also: potency is read from the fitted curve at half-maximal effect; % is scaled to controls: 0 for no effect and ±100 for the full control effect; nearly all actives have a fitted effect of over 75% in size
#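 Readings reflect AlphaScreen signal from monomethyl-H3K9 antibody detection. HMT at 20 nM; substrate b-H3K9 500 nM; cofactor SAM 20 uM; 2 h RT reaction; compounds tested as titrations in qHTS with 15 min preincubation.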
# CtBP-E1A inh: qHTS Assay for Inhibitors of the CtBP/E1A Interaction; AlphaScreen GST-E1A/His-CtBP binding, 1536-well; stronger effect = lower value; activity change, % (no concentration beside the values); 340,000 tested, 0.49% active; AID 651724, 2012; in the data active = activity change below about -65%; inconclusive = mostly about -30% to -63%; also: % is scaled to controls: 0 for no effect and ±100 for the full control effect
#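 GST-E1A and His-tagged CtBP (125 nM each as 5X stock) were preincubated with pin-transferred compound for 2 h at 37 °C in the dark, then glutathione donor and nickel acceptor beads were added for 1 h before AlphaScreen reading.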
# Six1-Eya2 blk: qHTS Assay for Inhibitors of the Six1/Eya2 Interaction. Homeobox protein SIX1 (Homo sapiens) + Protein phosphatase EYA2 (Homo sapiens), …. 360,000 tested, 0.56% active. activity change, % (test concentration not listed). AlphaScreen GST-Six1/His-Eya2 binding, biochemical; stronger effect = lower value; in the data active = activity change below about -65%; inconclusive = mostly about -30% to -63%; also: % is scaled to controls: 0 for no effect and ±100 for the full control effect
#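 Compounds are tested against tagged Six1 and Eya2 proteins bridged by glutathione donor and nickel acceptor beads; after a one-hour incubation at 37 °C without light, AlphaScreen emission is recorded.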
# An asterisk follows results filed as active; ? = inconclusive; / = no result given; [ ] = remark or other dose. Unless noted, calls follow the shape of the dose curve; as a rule, active = well fitted inhibition curve with a large enough effect; inconclusive = small, poorly fitted or top-dose-only effect; inactive = no such curve, though single readings can be large or run the other way.
SMILES,HP1b binding inh,BAZ2B inh,JMJD2A Tudor,G9a inh,CtBP-E1A inh,Six1-Eya2 blk
CCn1c(=O)c(=O)n(CC)c2cc(N3CCCCC3)c(NC(=O)c3cccc(OC)c3)cc21,13.0%,0.5%,-8.6%,-35.0%[59 µM],/,/
COc1cc(/C=C(\C#N)C(=O)Nc2nnc(C(F)(F)F)s2)ccc1OCc1ccc(C(F)(F)F)cc1C(F)(F)F,/,/,/,8.44µM*,/,/
N#Cc1cccc(N=Cc2c(O)ccc3ccccc23)c1,-25.1%,-2.7%,35.5µM*,1.41µM*,-5.4,2.9
COc1ccc(C(=O)N/N=C/c2ccc(OC)c(COc3ccccc3)c2)cc1,23.9%,-26.8%,-18.2%,30.8%,-9.6,-10.8
Cc1nn(C(=O)c2cccc(F)c2)c(C)c1S(=O)(=O)N1CCOCC1,40.9%[57 µM],2.8%,4.8%,-5.9%[59 µM],/,/
NC(=O)c1cc([N+](=O)[O-])ccc1Nc1ccccc1,18.0%,3.9%,-23.8%,9.5%[2.33 µM],-2.0,-3.6
COc1ccc(-c2noc(N(c3ccc(F)c(Cl)c3)c3nc(-c4ccc(OC)c(OC)c4)no3)n2)cc1OC,37.1%,-1.7%,-13.9%,10.6%[59 µM],/,/
COc1ccc(C(=O)/C(=C/O)N=Nc2ccc(F)cc2)cc1,-28.9%,31.6µM*,56.2µM*,?,-6.4,-19.4
CN(CCCCCCN(C)Cc1ccccc1O)Cc1ccccc1O,?,50.1µM*,20µM*,/,/,-1.8
COC(=O)N/N=C/c1ccc(OC(=O)/C=C/c2ccco2)cc1,-20.6%,70.8µM*,?,/,-71.0*,?
O=C(c1ccc(Cl)c([N+](=O)[O-])c1)N1CCN(c2ccccn2)CC1,17.7%,-5.5%,-19.7%,-12.9%[59 µM],-0.7,7.9
O=C(COc1cccc2c1CCN(Cc1ccc(Br)cc1)C2=O)NCc1ccco1,-31.5%,?,50.1µM*,?,-1.0,-2.3
Cc1cc(NC(=O)CSc2ncnc3c2cnn3-c2cccc(Cl)c2)no1,46.7%,-8.6%,-0.7%,0.8%,5.1,-1.0
CCCC1O[C@@H]2C[C@H]3[C@@H]4CCC5=CC(=O)C=C[C@]5(C)C4[C@@H](O)C[C@]3(C)[C@]2(C(=O)CO)O1 (stereo not given in full),/,/,/,22.6%[12.7 µM],/,/
Cc1sc2nc(CSc3nc4ccccc4s3)[nH]c(=O)c2c1C,/,?,/,8.91µM*,/,/
N#CC1=C2SCN(Cc3ccco3)CN2C(=O)CC1c1c(F)cccc1Cl (stereo not given),?,-5.9%,14.1µM*,1.58µM*,1.4,-0.1
CC1CN(C(=O)Nc2ccc(C(=O)NCCc3ccc(Cl)cc3)cc2)c2ccccc2S1 (stereo not given),24.5%,-1.5%,-9.7%,6.9%[59 µM],/,/
COc1cc(C2c3c(-c4cc(C)cc(C)c4O)n[nH]c3C(=O)N2CCCO)cc(OC)c1OC (stereo not given),36.7%,-3.2%,-26.4%,?,-1.1,-2.5
O=C(O)Cc1ccc(N=Cc2c(O)ccc3ccccc23)cc1,-8.6%,-28.7%,-25.8%,1.58µM*,2.2,2.0
CN(C)S(=O)(=O)c1ccc(C(=O)NCC2CC2(Cl)Cl)cc1 (stereo not given),-7.4%,12.0%,12.6µM*,1.5%[59 µM],5.6,7.6
Nc1cccnc1Sc1ccc([N+](=O)[O-])cn1,-15.7%,-29.1%,1.58µM*,1µM*,-17.9,-0.6
O=C1c2ccccc2C(=O)c2c(NCCCN(CCO)CCO)cccc21,25.1µM*,28.2µM*,39.8µM*,44.7µM*,-28.5,?
O=C(c1ccc2c(c1)N(Cc1ccc(Cl)cc1)C(=O)c1ccccc1S2(=O)=O)N1CCCCCC1,24.1%,-20.1%,-9.8%,-25.3%[59 µM],/,/
CCOCCCNC(=O)c1ccc(N2CCCC2)c(NS(=O)(=O)c2ccc(C)cc2)c1,34.1%,9.4%,-29.0%,?,/,-1.3
O=c1[nH]c2cc3c(cc2cc1CN(Cc1cccnc1)Cc1nnnn1Cc1ccco1)OCCO3,6.1%,?,?,?,-1.1,-19.2
SMILES,HP1b binding inh,BAZ2B inh,JMJD2A Tudor,G9a inh,CtBP-E1A inh,Six1-Eya2 blk
O=C(NCc1ccco1)c1ccc2c(c1)N(Cc1ccc(F)cc1)C(=O)c1ccccc1S2=O (stereo not given),5.6%,?,-20.5%,-7.3%[59 µM],/,/
CCOc1cc(/C=C(\C#N)C(=O)Nc2cccc(C(=O)O)c2)ccc1OCc1ccc(Br)cc1,?,56.2µM*,?,44.7µM*,-8.7,-8.4
Cc1cc(C(F)(F)F)n2nc(-c3cccs3)cc2n1,43.8%,-2.7%,28.2%,/,1.3,11.1
Cc1nc(SCC(N)=O)c([N+](=O)[O-])[nH]1,15.3%,-21.6%,39.8µM*,-3.3%,5.4,4.0
COc1cccc(C(=O)/C=C/Nc2ccc(S(=O)(=O)Nc3ccc(C(C)=O)cc3)cc2)c1,-17.9%,-3.4%,-13.8%,50.1µM*,?,-24.0
Cc1c(C(=O)Nc2ccc(F)cc2F)nnn1-c1ccccc1Br,52.5%,-0.3%,-4.6%,-41.6%[59 µM],/,/
CC1=NN(c2ccccc2)C(=O)/C1=C\c1cc(C)n(-c2ccccc2)c1C,?,?,-27.5%,3.55µM*,-17.2,0.2
CC1=C(C(=O)Nc2cc(Cl)ccc2C)C(c2ccccc2F)n2ncnc2N1 (stereo not given),23.3%[57 µM],0.4%,-3.5%,8.5%[59 µM],/,/
O=C(NCc1ccc(F)cc1)C(=O)NCC(c1ccco1)N1CCOCC1 (stereo not given),52.7%,-9.5%,-9.6%[11.4 µM],4.1%,-9.6,1.1
CC1(C)CC(=O)C2=C(C1)Nc1cc3c(cc1C2c1ccc(F)cc1)OCO3 (stereo not given),22.6%,?,-29.3%,/,-8.3,-2.3
COCCCNC(=O)C[C@H]1C[C@H](C(=O)N2CCCCC2)[C@@]2(CCc3ccccc3)c3[nH]c4cc(-c5ccco5)ccc4c3CCN2C1=O,?,/,44.7µM*,/,-24.6,-11.6
COc1ccccc1C1CC(=O)Oc2cc(O)ccc21 (stereo not given),25.0%,/,?,17.1%,0.0,-3.6
O=C(NN1C(=O)/C(=C/c2ccc(O)cc2)SC1=S)c1ccccc1O,?,39.8µM*,50.1µM*,?,/,-22.9
Cc1ccc(NS(=O)(=O)c2cc(C(=O)NCc3ccncc3)ccc2C)cc1,27.8%,-13.5%,1.4%,1.4%,5.3,-1.0
O=C(CSc1ccccc1)NC1=NCCS1,17.4%,0.8%,?,-8.3%,6.3,1.7
O=C(NCC1CCCCC1)C1(CC2CC(c3ccc(Cl)cc3)=NO2)CCNCC1 (stereo not given),38.3%,-1.4%,-17.9%,44.7µM*,-0.2,-0.5
Cc1ccc2ccccc2c1C(O)c1ncc(-c2ccc(C(F)(F)F)cc2)[nH]1 (stereo not given),/,/,/,/,-5.9,-9.7
CCn1c(SCC(=O)Nc2ccc(OC)c(OC)c2)nnc1-c1ccco1,21.6%,0.0%,-14.4%,2.4%,/,-2.7
CCc1ccc2c(c1)Sc1ccccc1CC2N1CCN(C)CC1 (stereo not given),-9.4%,/,-35.5%,/,/,-4.4
CC1=C(C(=O)OCCCBr)C(c2ccc3c(c2)OCO3)NC(=O)N1 (stereo not given),34.5%,-34.5%,-11.9%,50.1µM*,-12.1,7.8
